Most compounds without a hit are left out; they make up all but 3.9% or so of the library.
HT1080-NT tox: kills 2HG-producing HT-1080-NT fibrosarcoma cells. HT-1080-NT fibrosarcoma viability, CellTiter-Glo ATP luminescence, 48 h. Potency, µM (series often up to 46.1 µM), for the others: top-dose activity, negative = less viability, actives largely listed as cytotoxic. actives 1.6% (n = 360,000). AID 686970;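 further: NT is the 2HG producing partner of a matched IDH1 knockdown line; 0% = DMSO-treated cells and -100% = media-only wells without cells; nearly all actives have a fitted effect of over 55% in size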
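Toxicity toward the 2HG-producing NT line was scored as %Activity, normalised to DMSO and no-cell wells, from CellTiter-Glo luminescence after 48 hours' treatment.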
HepG2 viability: counter-screen for TGF-b inhibitors: cytotoxicity in HepG2 cells; HepG2 CAGA-GFP viability, ATP luminescence, 18 h; Potency, µM (series often up to 46.1 µM), without a hit: at the highest dose activity change, negative = cytotoxicity, hits mostly cytotoxic; actives 0.76% (n = 410,000)
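HepG2 CAGA-GFP cells (1000/well, DMEM with 1% FBS) received compound, then TGF-beta at 500 pg/mL final, and were incubated 18 hours at 37 degrees C. Viability was read by CellTiter-Glo luminescence. Media-only wells were set as complete cell-killing and DMSO as no toxicity.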
TGFb inhibitor: TGF-b pathway inhibition | HepG2 CAGA-GFP TGF-b/SMAD3 reporter, GFP fluorescence, 18 h; TGF-beta stimulated, 500 pg/mL final | actives 1.2% (n = 410,000) | Potency, µM (titrated, usually from 46.1 µM), without a hit: at the highest dose activity, negative = inhibition, most hits filed as inhibitors; further: on the % scale 0 is the no-effect control and ±100 the full control effect; nearly all actives have a fitted effect of over 65% in size
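Per well, imaged GFP fluorescence of HEPG2 CAGA-GFP cells gives the signal; cells get compound, then TGF-beta (500 pg/mL final), 18 h at 37 degrees C; %Activity versus -TGF-beta and +DMSO controls.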
S2 tox: cell viability loss in ATXN counter-screen | S2 cells (HEK-293 line with an ATXN2-luciferase reporter) viability, CellTiter-Fluor protease fluorescence, 24 h | Potency, µM (doses to about 56.7 µM), hits mostly cytotoxic | actives 0.49% (n = 400,000); further: nearly all actives have a fitted effect of over 40% in size
HT1080 IDH1KD tx: HT-1080 IDH1 knockdown cell toxicity (counter line); HT-1080 IDH1 knockdown viability, ATP luminescence, 48 h; AID 686971; actives 2% (n = 360,000); Potency, µM (highest dose often 46.1 µM), for inactives: at the top dose activity, negative = toxicity, most hits filed as cytotoxic;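 further: 0% = DMSO wells and -100% = cell-free medium wells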
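HT-1080-IDH1KD cells (IDH1 knocked down), 750/well in RPMI with 5% FBS, treated with compound 48 h at 37 degrees C. Viability by CellTiter-Glo luminescence, normalised to DMSO and no-cell wells; concentration-response curves classed.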
ATXN2 expr inh: ATXN2 expression inhibition. HEK-293 ATXN2-luciferase reporter, luminescence, 24 h. Potency, µM (titrated, usually from 57 µM), inactives show top-dose activity change, negative = inhibition, most hits filed as inhibitors. actives 0.72% (n = 360,000). AID 1745845; further: on the % scale 0 is the no-effect control and ±100 the full control effect; nearly all actives have a fitted effect of over 55% in size
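ATXN2-luciferase reporter cells (luciferase flanked by upstream and downstream ATXN2 gene portions) were treated 24 h at 37 °C with compounds at up to 57 uM. SteadyGlo luminescence gave expression; GF-AFC fluorescence gave viability.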
Starred values were filed as active, the others as inactive; i = inactive; ? = inconclusive; · = not tested or not shown; [ ] = remark or other dose. The call rests on the fitted dose curve; in most records, active means well fitted curve in the direction sought with a large enough effect; inconclusive means small, poorly fitted or top-dose-only effect, or another doubt; inactive means no such curve, though single readings can be large; an effect the other way counts as inactive or inconclusive. Potency means the concentration at half of the fitted maximal effect.

SMILES	HT1080-NT tox	HepG2 viability	TGFb inhibitor	S2 tox	HT1080 IDH1KD tx	ATXN2 expr inh
Clc1ccc(SCc2cc(N3CCOCC3)nc(-c3ccccn3)n2)cc1	-6%	-42%	?	?	-17%	6.3µM*
C=CCNC1=C2C[C@@H](C)C[C@H](OC)[C@@H](O)[C@@H](C)C=C(C)[C@H](OC(N)=O)[C@@H](OC)C=CC=C(C)C(=O)NC(=CC1=O)C2=O	·	·	·	·	·	1.1µM*
Cc1ccc(C(=O)N/N=C\c2ccc([N+](=O)[O-])s2)cn1	2%	-7%	-24%	i	8%	?
Cc1cccc(C)c1Nc1c(-c2ccsc2)nc2ccccn12	·	-30%	?	?	·	0%
CCOC(=O)c1ccc(-c2c(-c3cc(OC)c(OC)c(OC)c3)noc2C)cc1F	?	1%	11µM*	?	1.8µM*	-13%
O=C(NCCc1nnc2n1CCN(Cc1ccc3c(c1)CCO3)CC2)c1ccco1	·	·	·	i	·	·
CCN(CC)c1ccc2cc(C(C)=O)c(=O)oc2c1	3%	-14%	11%	i	16%	14%
COc1cc(C2Nc3ccc4ncccc4c3C3=C2C(=O)CCC3)cc(OC)c1O (configuration not stated)	16µM*	4%	-2%	?	8.2µM*	-3%
NC(=O)CC(NC(=O)c1ccccc1)c1ccc(N2CCC(N3CCCC3)CC2)c([N+](=O)[O-])c1 (configuration not stated)	9%	-2%	1%	i	20%	4%
Cc1nc2ccccc2nc1CN1CCOc2ccc(C(C)(O)COc3ccccc3)cc2C1 (configuration not stated)	·	·	·	i	·	·
CCOc1c(N2CCOCC2)cnn(C)c1=O	·	·	·	i	·	-1%
COc1cccc(Cn2c(CNS(=O)(=O)c3ccc(C(C)(C)C)cc3)nc3cccnc32)c1	·	-23%	?	·	·	·
N#CC1=C(N)NC(SCc2ccccc2)=C(C#N)C12CCCCC2	7.9µM*	-27%	-15%	?	7.1µM*	?
CC(=O)Nc1nc2ccccc2n1Cc1ccccc1Cl	18µM*	-31%	?	?	?	-25%
O=C(CSCc1ccc(Cl)cc1)Nc1cc([N+](=O)[O-])ccc1O	?	-8%	?	?	?	?
CCN(CC(=O)Nc1ccccc1-c1ccccc1)Cc1nc2ccccc2c(=O)[nH]1	5.8µM*	-18%	-27%	i	4.6µM*	-24%[11.3 µM]
COc1cc(OC)cc(-c2nnc(SCC(=O)c3ccc([N+](=O)[O-])cc3)o2)c1	·	6%	1%	i	·	10%
Cc1ccc(NC(=O)c2c(C)cc(C)nc2SCC(=O)Nc2ccc(Br)cc2)cc1	·	-13%	?	i	·	-8%
C=CCC1(CC=C)CCCN1C(=O)c1cc(COc2ccc(C)nc2)on1	21µM*	-43%	?	?	2.9µM*	·
Cc1ccc(Cl)cc1-n1ncc2c(NCCCc3ccccc3)ncnc21	·	-39%	?	32µM*	·	?
Nc1nc(-c2ccc(F)cc2)cc(C(F)(F)F)n1	-5%	-20%	-9%	i	-6%	1%
CC(=O)c1ccc(F)c(-c2cc(C)cc3c2OC(CNC(=O)c2ccnn2C)C3)c1 (configuration not stated)	·	·	·	i	·	·
COc1cc2nc3n(c(=O)c2cc1OC)-c1cc2ccccc2cc1C(=O)NC3Cc1ccccc1 (configuration not stated)	-19%	-18%	-1%	?	-23%	-4%
CC(=O)N(Cc1ccc(Br)cc1)c1cccc(C)c1C	?	-2%	-6%	i	?	-5%[11.3 µM]
CC1(C)CC(C(=O)Nc2ccccc2)C(=O)O1 (configuration not stated)	22%	0%	0%	i	6%	10%
SMILES	HT1080-NT tox	HepG2 viability	TGFb inhibitor	S2 tox	HT1080 IDH1KD tx	ATXN2 expr inh
Cc1ccc(S(=O)(=O)Nc2ccc(O)c3cccnc23)cc1	-14%	-161%	?	?	?	22µM*
Cc1ccc(-c2nnc(CSc3nnc(COc4cccc5ccccc45)n3-c3ccccc3)o2)cc1	-16%	27%	13µM*	?	?	?
C[C@@H]1CN([C@H](C)CO)C(=O)c2c(c3ccccc3n2C)-c2ccccc2CO[C@H]1CN(C)Cc1ccc(C(F)(F)F)cc1	?	20µM*	?	28µM*	18µM*	?
COc1ccc(-c2cc(CNc3nc(NC(C)C)nc4cc(-c5ccccc5)sc34)on2)cc1	10µM*	-97%	?	?	12µM*	?
O=Nc1ccc(O)c2ncccc12	12µM*	-96%	?	16µM*	?	·
C=C[C@@H]1[C@@H](C)[C@H](C)C(=O)C([C@H](O)C(C)C)[C@@H]1C (some centres not stated)	·	5%	3%	·	·	·
NC(=O)c1sc(=S)n(-c2ccc(Br)cc2)c1N	-1%	-25%	11µM*	i	1%	-14%
O=[N+]([O-])c1ccc(Sc2cccc3cccnc23)cc1	1%	-15%	-7%	i	-3%	51%
CN(C)CC(O)COC(c1ccc(Cl)cc1)c1ccc(Cl)cc1 (configuration not stated)	21µM*	16µM*	?	?	?	?
Cc1cc(C)c(C#N)c(SCC(=O)c2cccs2)n1	-19%	0%	0%	i	-13%	34%
CCOc1ccc(/C=C/c2nc(C#N)c(N3CCCCCC3)o2)cc1	·	-6%	-4%	·	·	·
CCc1ccc(/C=C2\SC(=S)N(CCCC(=O)NCCCN3CCOCC3)C2=O)cc1	-18%	-41%	-16%	10µM*	?	·
COc1cccc2c1C1COC3C4CC(C(=O)O)C(C(C2)N13)N4C (configuration not stated)	5.8µM*	-45%	?	?	7.3µM*	11µM*
CC1CCCN(CC(=O)Nc2ccc(S(=O)(=O)N3CCCCC3)cc2)C1 (configuration not stated)	8%	-4%	-13%	i	8%	-1%
CS(=O)(=O)N(CC(O)CON=C1c2ccccc2-c2ccccc21)c1ccc(F)cc1 (configuration not stated)	?	-24%	18µM*	i	?	?
CN(CC(=O)Nc1cccc(F)c1)C(=O)c1ccc2c(c1)CC(c1ccccc1)OC2=O (configuration not stated)	?	-10%	12%	?	16µM*	-37%
COc1ccc(/C=N/n2cnc3c([nH]c4ccc(C)cc43)c2=O)cc1CN1CCCC1	20%	-60%	?	·	-3%	·
COc1ccc2nc(C)cc(Nc3ccc(Cl)c(Cl)c3)c2c1	·	11µM*	?	22µM*	·	25µM*
O=C(CN1C(=O)c2ccccc2S1(=O)=O)c1ccc(F)cc1	-6%	3%	3%	i	8%	·
